Hits are enriched below; roughly 19% of the tested compounds scored in any of these assays.
IL-1B inflam inh: blocks inflammasome-driven IL-1 beta release | THP-1 LPS/ATP IL-1B secretion, AlphaLISA, 16 h; hits give low values | activity change, % at 57.5 µM | hit rate 4.7% among 360,000 | AID 743279; in the data active means activity change below about -50%; inconclusive means mostly about -30% to -49%
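Secreted IL-1B measured by AlphaLISA bead assay after 16 h compound exposure of THP-1 cells; compounds (final up to 57.5 uM) added 1 h before LPS (250 ng/mL) and ATP (1.25 mM) stimulation; lower signal means less secretion.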
ELG1 repair inh: ELG1-dependent DNA repair inhibition | hit rate 2.3% among 330,000 | Potency, µM (series often up to 46.1 µM), without a hit: top-dose activity change, negative = inhibition, actives largely listed as inhibitors | AID 504467 | HEK293T ELG1-luciferase reporter, luminescence, 16 h; DNA damage induced by 5-fluorouridine; further: potency means the concentration at half of the fitted maximal effect; nearly all actives have a fitted effect of over 55% in size
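Overnight (16 hr) co-exposure of 2,000 cells/well to 5-fluorouridine and compound at 37 °C preceded detection. Luciferase was quantified via ONE-Glo luminescence; loss of signal denotes inhibition.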
TDP1 cell CPT: DT40-hTDP1 cell growth loss with CPT; chicken DT40 Tdp1-/-;hTDP1 cells + 20 nM CPT, ATP luminescence, 48 h; Potency, µM (top dose mostly 46.2 µM), without a hit: at the highest dose activity change, negative = growth inhibition, usual class: inhibitors; hit rate 12% among 420,000; AID 686979; further: potency means the concentration at half of the fitted maximal effect; nearly all actives have a fitted effect of over 55% in size
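Cell growth measured by CellTiter-Glo luminescence after a minimum 48 h, 37 C compound exposure with 20 nM CPT in Tdp1-knockout DT40 cells stably expressing hTDP1, seeded 400/well; qHTS titration format.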
HT1080-NT tox: kills 2HG-producing HT-1080-NT fibrosarcoma cells | Potency, µM (titrated, usually from 46.1 µM), inactives show at the highest dose activity, negative = less viability, actives largely listed as cytotoxic | AID 686970 | hit rate 1.6% among 360,000 | HT-1080-NT fibrosarcoma viability, CellTiter-Glo ATP luminescence, 48 h;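 further: NT is the 2HG producing partner of a matched IDH1 knockdown line; potency means the concentration at half of the fitted maximal effect; 0% = DMSO-treated cells and -100% = media-only wells without cells; nearly all actives have a fitted effect of over 55% in size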
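HT-1080-NT fibrosarcoma cells (2HG-overproducing), 750 cells/well in RPMI with 5% FBS, dosed after 2 h and incubated 48 h at 37C. CellTiter-Glo luminescence normalized to DMSO and no-cell wells; concentration-response curves fitted and classed.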
DT40 TDP1 no CPT: qHTS for Inhibitors of human tyrosyl-DNA phosphodiesterase 1 (TDP1): qHTS in cells in absence of CPT | DT40 Tdp1-/- hTDP1 cells, no CPT, ATP luminescence, 48 h | Potency, µM (top dose mostly 46.2 µM), for inactives: at the highest dose activity change, negative = growth inhibition, hits mostly inhibitors | hit rate 15% among 420,000; further: potency means the concentration at half of the fitted maximal effect; nearly all actives have a fitted effect of over 55% in size
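Compound effects on proliferation are scored in DT40 Tdp1-/-;hTDP1 cells in the absence of CPT. ATP levels (CellTiter-Glo luminescence) are recorded after a ≥48 hr, 37 °C incubation.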
HT1080 IDH1KD tx: kills HT-1080 cells with IDH1 knockdown. HT-1080 IDH1 knockdown viability, ATP luminescence, 48 h. Potency, µM (top dose mostly 46.1 µM), without a hit: at the highest dose activity, negative = toxicity, actives largely listed as cytotoxic. hit rate 2% among 360,000;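 further: potency means the concentration at half of the fitted maximal effect; 0% = DMSO wells and -100% = cell-free medium wells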
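Cytotoxicity counter-line: IDH1KD HT-1080, 48 h, CellTiter-Glo. Curves classed by r2, magnitude and activity.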
* hit, by the source's call; [ ] = dose if it differs, or a comment. Unless noted, the call rests on the fitted dose curve; in most records, active means well fitted curve in the direction sought with a large enough effect; inconclusive means small, poorly fitted or top-dose-only effect, or another doubt; inactive means no such curve, though single readings can be large; an effect the other way counts as inactive or inconclusive. Unless noted, on the % scale 0 is the no-effect control and ±100 the full control effect.

Screening CSCCC(NS(=O)(=O)c1ccc2c(c1)oc(=O)n2C)C(=O)Nc1ccc(Cl)cc1 (stereo not drawn) returned TDP1 cell CPT 0% and DT40 TDP1 no CPT inconclusive.
For O=C(C[C@H]1C(=O)N(Cc2ccccc2)C[C@@H]1Cc1ccccc1)Nc1ccc(Br)cc1 the results were IL-1B inflam inh -12, TDP1 cell CPT -24%, HT1080-NT tox inconclusive, DT40 TDP1 no CPT inconclusive and HT1080 IDH1KD tx inconclusive.
`COc1ccc(OCC(=O)Nc2ccc3c(c2)nc(CCNC(=O)c2ccco2)n3C)cc1` gave TDP1 cell CPT -5% and DT40 TDP1 no CPT 5%.
`COc1ccc(CN(C)C(=O)c2ccc(Oc3ccccc3)cc2)cc1F` gave IL-1B inflam inh -74*, ELG1 repair inh inconclusive, TDP1 cell CPT -27%, HT1080-NT tox -20%, DT40 TDP1 no CPT inconclusive and HT1080 IDH1KD tx -6%.
Screening COC(=O)c1ccc(NC(=O)CSc2nc3ccc(OC)cc3[nH]2)cc1 returned TDP1 cell CPT 23µM* and DT40 TDP1 no CPT 23µM*.
`CCN1C(=O)[C@@H]2[C@@H](c3ccc(-c4ccc(C(C)=O)cc4)cc3)N3CCCC[C@@]3(C(=O)OC)[C@@H]2C1=O` gave IL-1B inflam inh 0, ELG1 repair inh inconclusive, TDP1 cell CPT 16µM*, HT1080-NT tox -1%, DT40 TDP1 no CPT 18µM* and HT1080 IDH1KD tx 3%.
Screening CN(Cc1c(C(=O)N/N=C/c2cccc(O)c2)nnn1-c1nonc1N)C1CCCCC1 returned IL-1B inflam inh -1, ELG1 repair inh inconclusive, TDP1 cell CPT -8%, HT1080-NT tox 0%, DT40 TDP1 no CPT -11% and HT1080 IDH1KD tx 0%.
CCN(CC)CCN(C(=O)/C=C/c1cccs1)c1nc2ccc(OC)cc2s1 was read as IL-1B inflam inh 11, TDP1 cell CPT 2%, HT1080-NT tox 1%, DT40 TDP1 no CPT 0% and HT1080 IDH1KD tx 1%.
`C=CCc1cccc(CNc2nc3ccccc3n2CCC)c1O` gave IL-1B inflam inh inconclusive, ELG1 repair inh -17%, TDP1 cell CPT inconclusive, HT1080-NT tox inconclusive, DT40 TDP1 no CPT 23µM* and HT1080 IDH1KD tx inconclusive.
Cc1cccc(C)c1NC(=O)C(c1ccccc1F)n1c(=O)c(-c2ccco2)nc2ccccc21 (stereo not drawn) was read as IL-1B inflam inh -11, TDP1 cell CPT inconclusive, HT1080-NT tox -10%, DT40 TDP1 no CPT 21µM* and HT1080 IDH1KD tx 1%.
O=C(NCCc1nc2ccccc2[nH]1)/C(=C/c1ccc(F)cc1)NC(=O)c1ccco1 was read as IL-1B inflam inh -5, ELG1 repair inh 0%, TDP1 cell CPT -2%, HT1080-NT tox -1%, DT40 TDP1 no CPT -12% and HT1080 IDH1KD tx 2%.
Screening OC(c1ccc(Cl)c(F)c1)c1ncc(-c2ccc(Oc3ccccc3)cc2)[nH]1 (stereo not drawn) returned IL-1B inflam inh inconclusive, TDP1 cell CPT 23µM*, HT1080-NT tox inconclusive, DT40 TDP1 no CPT inconclusive and HT1080 IDH1KD tx inconclusive.
O=C(NCC(=O)N1CCOCC1)c1ccc(Cl)c(Cl)c1 was read as IL-1B inflam inh 8, ELG1 repair inh inconclusive, TDP1 cell CPT 2%, HT1080-NT tox 10%, DT40 TDP1 no CPT -22% and HT1080 IDH1KD tx 9%.
For COc1cccc(Nc2nc(-c3sc(C)nc3C)cs2)c1 the results were IL-1B inflam inh 3, ELG1 repair inh inconclusive, TDP1 cell CPT -17%, HT1080-NT tox -17%, DT40 TDP1 no CPT inconclusive and HT1080 IDH1KD tx -13%.
CC(=O)Nc1ccc(NC(=O)C2CCCN(C(=O)c3ccc(Cl)cc3)C2)cc1 (stereo not drawn) was read as IL-1B inflam inh 23, ELG1 repair inh 2%, TDP1 cell CPT -8%, HT1080-NT tox 16%, DT40 TDP1 no CPT -28% and HT1080 IDH1KD tx -1%.
COc1ccc(S(=O)(=O)N(C)C[C@@H]2OCc3cnnn3CCCC(=O)N([C@H](C)CO)C[C@@H]2C)cc1 was read as IL-1B inflam inh 9, TDP1 cell CPT -1%, HT1080-NT tox 20%, DT40 TDP1 no CPT -14% and HT1080 IDH1KD tx 7%.
For O=C1CCCN1c1ccc(C(=O)N(Cc2nnc(-c3ccc(Cl)cc3)o2)C2CC2)cc1 the results were IL-1B inflam inh -14, ELG1 repair inh -5%, TDP1 cell CPT inconclusive, HT1080-NT tox 19%, DT40 TDP1 no CPT inconclusive and HT1080 IDH1KD tx 9%.
`CCn1c(COc2ccc(=O)n(-c3ccccc3)n2)nnc1SCc1ccccc1C` gave IL-1B inflam inh -8, ELG1 repair inh -3%, TDP1 cell CPT 16µM*, HT1080-NT tox 0%, DT40 TDP1 no CPT inconclusive and HT1080 IDH1KD tx 0%.
`COc1ccccc1-c1nnc(C2CCN(C(=O)c3ccccc3C)CC2)o1` gave TDP1 cell CPT inconclusive and DT40 TDP1 no CPT -17%.
`COc1ccc(C=C2Cc3ccccc3C2=O)cc1` gave IL-1B inflam inh 18, TDP1 cell CPT -11%, HT1080-NT tox -1%, DT40 TDP1 no CPT inconclusive and HT1080 IDH1KD tx -10%.
For Cc1ccc(OCCCNCCO)c(Br)c1 the results were IL-1B inflam inh -60*, ELG1 repair inh 26%, TDP1 cell CPT 4.6µM*, HT1080-NT tox inconclusive, DT40 TDP1 no CPT 4.6µM* and HT1080 IDH1KD tx 21µM*.
For Cc1cc(C)c(C(O)c2ncc(-c3ccccc3C)[nH]2)c(C)c1 (stereo not drawn) the results were IL-1B inflam inh -26, TDP1 cell CPT -30%, HT1080-NT tox inconclusive, DT40 TDP1 no CPT -29% and HT1080 IDH1KD tx -17%.
Cc1cccc(C)c1C(O)c1ncc(-c2ccccc2F)[nH]1 (stereo not drawn) was read as IL-1B inflam inh 22, TDP1 cell CPT 21µM*, HT1080-NT tox -10%, DT40 TDP1 no CPT inconclusive and HT1080 IDH1KD tx 5%.
For C[C@@H]1CCC2[C@](C)(CO)[C@@H](O)CC[C@]2(C)[C@]12CCC(CO)(CCO)O2 (stereo partly drawn) the results were TDP1 cell CPT 7%[9.04 µM] and DT40 TDP1 no CPT 3%[9.04 µM].

Screening data: PubChem, National Center for Advancing Translational Sciences (NCATS)
